Assay [1] is described as follows: qHTS assay to identify small molecule agonists of the NFkB signaling pathway (AID 1159509; active = well fitted curve in the direction sought with a large enough effect in the signal ratio in the repeat runs, not every such curve was filed as active; the % refers to the signal ratio; note: series mostly up to about 61 µM). Summed up:
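Pathway activation was measured in ME-180 cells stably expressing beta-lactamase under NF-kB response element control. Substrate cleavage was read as the 460/530 nm emission shift after 5 hr compound incubation.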
(In qHTS, concentration-response curves come from the screen itself.)

Assay [2] in a line: qHTS assay to identify small molecule agonists of the NFkB signaling pathway - cell viability counter screen (AID 1159515; calls by dose curve; note: series mostly up to about 61 µM; nearly all actives have a fitted effect of over 55% in size). Summed up: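 Read by CellTiter-Glo luminescence (30 min, room temperature) in the wells also used for the beta-lactamase FRET read. ME-180 NFkB-bla cells at 2,000 per well were plated overnight, then exposed to compound for 5 hr at 37 C.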
Assay [3] in a line: qHTS assay to identify small molecule agonists of the endoplasmic reticulum stress response signaling pathway (AID 1159516; active = well fitted activation curve with a large enough effect in the signal ratio in the repeat runs, not every such curve was filed as active; the % refers to the signal ratio). Summed up:
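Ratiometric FRET readout (405 nm excitation; 460 and 530 nm emission) of a beta-lactamase gene driven by the ER stress response element, after 2 hr substrate loading. HeLa ESRE-bla cells were seeded overnight and treated with compounds for only 5 hr at 37 C.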

Assay [4] in a line: qHTS assay to identify small molecule agonists of the endoplasmic reticulum stress response signaling pathway - cell viability counter screen (AID 1159517; calls by dose curve; note: series mostly up to about 61 µM; nearly all actives have a fitted effect of over 50% in size). Summed up:
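In parallel with the ESRE reporter read, cytotoxicity was scored by CellTiter-Glo luminescence (30 min, room temperature) on HeLa ESRE-bla cells dosed for 5 hr.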

The nature of assay [5]: qHTS assay to identify small molecule antagonists of the retinoid-related orphan receptor gamma (ROR-gamma) signaling pathway - cell viability counter screen (AID 1159520). Note: nearly all actives have a fitted effect of over 50% in size. A digest of the protocol:
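Tet-on ROR gamma CHO cells were given compounds for 2 hr, then doxycycline hyclate at 1 uM final, and incubated 16 hr at 37 C. Viability was measured as ATP content by CellTiter-Glo luminescence.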

Assay [6] concerns the target Nuclear receptor ROR-gamma (Homo sapiens) (UniProt P51449). The experiment in a line: qHTS assay to identify small molecule antagonists of the retinoid-related orphan receptor gamma (ROR-gamma) signaling pathway (AID 1159521;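 note: CHO cells with doxycycline inducible ROR-gamma driving an RORE luciferase reporter; top concentration of the series differs between compounds; nearly all actives have a fitted effect of over 50% in size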). Summed up:
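Luminescence readout (ONE-Glo, 30 min RT) after 16 h doxycycline induction; loss of signal scored as antagonism. CHO cells with TET-inducible RORγ and RORE-LUC reporter; compounds added 2 h before 1 uM final doxycycline.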

Assay [7] is described as follows: qHTS assay to identify small molecule agonists of the AP-1 signaling pathway - cell viability counter screen (AID 1159525; calls by dose curve; note: nearly all actives have a fitted effect of over 55% in size). A digest of the protocol: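 Same-well cytotoxicity counter screen of the Tox21 10K library in ME-180 cells. The readout is ATP-dependent luminescence after 5 h compound treatment. Data are normalised to DMSO and tetra n-octyl ammonium bromide controls.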

Assay [8] can be described thus: qHTS assay to identify small molecule agonists of the AP-1 signaling pathway (AID 1159526; calls by dose curve).
Assay [9] has as its target Retinoic acid receptor RXR-alpha (Homo sapiens) (UniProt P19793). The experiment in a line: qHTS assay to identify small molecule agonists of the RXR signaling pathway (AID 1159527; calls by dose curve; note: nearly all actives have a fitted effect of over 35% in size; note: potency is the fitted concentration of half-maximal effect). Summed up: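 Agonist mode; 9-cis retinoic acid positive control. HEK 293T UAS-bla reporter cells, 2% charcoal-stripped FBS, 16 hr compound exposure at 37 C/5% CO2. LiveBLAzer B/G FRET substrate 2 hr RT; ex 405, em 460/530 nm.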

Assay [10] can be described thus: qHTS assay to identify small molecule agonists of the RXR signaling pathway - cell viability counter screen (AID 1159529). Note: series mostly up to about 77 µM; nearly all actives have a fitted effect of over 50% in size. A digest of the protocol:
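Luminescence from CellTiter-Glo (30 min, RT) measured viability in the same wells as the beta-lactamase reporter readout. Cells: GeneBLAzer RXR-alpha HEK 293T, 2% charcoal-stripped FBS. Compound exposure 16 hr, 37 C.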

The nature of assay [11]: qHTS assay to identify small molecule antagonists of the retinoid acid receptor (RAR) signaling pathway - cell viability counter screen (AID 1159551). Note: nearly all actives have a fitted effect of over 35% in size. Summed up:
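Cytotoxicity counter screen: ATP content quantified by CellTiter-Glo luminescence in C3RL4 cells treated 6 hr at 37 C with compound and retinol (1 uM final). Cells plated at 1,000/well and cultured overnight before dosing.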

A short description of assay [12]: qHTS assay to identify small molecule antagonists of the retinoic acid receptor (RAR) signaling pathway (AID 1159552; note: nearly all actives have a fitted effect of over 50% in size). Summed up:
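Luminescence from a RARE luciferase reporter in C3RL4 cells served as read-out. Cells received compounds together with 1 uM final retinol and incubated 6 hr at 37 C before detection reagent was added for 30 min at room temperature.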

Assay [13] is described as follows: qHTS assay to identify small molecule agonists of the retinoic acid receptor (RAR) signaling pathway (AID 1159553). Summed up: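 Luminescence was measured 30 min after luciferase reagent addition at room temperature. Before that, C3RL4 reporter cells (1,000 per well, plated overnight) were treated with compound for 6 hr at 37 C and 5% CO2.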
The nature of assay [14]: qHTS assay to identify small molecule antagonists of the estrogen related receptor (ERR) signaling pathway from Tox21 library - cell viability counter screen (AID 1224834). Note: nearly all actives have a fitted effect of over 30% in size. Summed up:
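CellTiter-Fluor fluorescence, read after 30 min at 37 C, measures viability of ERR cells. Cells plated at 2,000/well and incubated 6 h before pin-tool compound addition, then exposed 17.5 hours at 37 C.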

Assay [15] deals with Luciferin 4-monooxygenase (Photinus pyralis) (UniProt P08659). Description: qHTS assay to identify small molecule inhibitors of firefly luciferase (AID 1224835). Note: series mostly up to about 120 µM; nearly all actives have a fitted effect of over 25% in size. A digest of the protocol: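 Biochemical qHTS: compounds run as interplate titrations against purified firefly enzyme, with D-luciferin and ATP each at its KM concentration. Light output recorded by CCD imaging.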
Assay [16] in a line: qHTS assay to identify small molecule agonists of the constitutive androstane receptor (CAR) signaling pathway - cell viability counter screen (AID 1224836). Note: series mostly up to about 92 µM; nearly all actives have a fitted effect of over 45% in size. A digest of the protocol:
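Viability read-out: CellTiter-Fluor fluorescence after 23 h compound exposure at 37 C/5% CO2 in double-stable HepG2-CYP2B6-hCAR cells, with PK11195 present at 0.75 uM final; compounds tested in 15-point titration.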

Assay [17] in a line: qHTS assay to identify small molecule antagonists of the constitutive androstane receptor (CAR) signaling pathway - cell viability counter screen (AID 1224837). Note: series mostly up to about 92 µM; nearly all actives have a fitted effect of over 45% in size. Summed up: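 Cytotoxicity counter-screen: CellTiter-Fluor fluorescence after 23 h compound exposure (15-point qHTS) in double-stable HepG2-CYP2B6-hCAR cells, with 50 nM CITCO added.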
Assay [18] addresses Nuclear receptor subfamily 1 group I member 3 (Homo sapiens) (UniProt Q14994). The experiment in a line: qHTS assay to identify small molecule antagonists of the constitutive androstane receptor (CAR) signaling pathway (AID 1224838).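 Note: HepG2 cells stably expressing hCAR with CYP2B6 luciferase reporter stimulated by CITCO; nearly all actives have a fitted effect of over 40% in size.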 Summed up:
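Antagonism measured as luciferase signal (ONE-Glo, 30 min, room temperature) in CAR-stimulated cells: HepG2-CYP2B6-hCAR double-stable line exposed 24 hr at 37 C to compound in a 15-point series plus 50 nM CITCO.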

Assay [19] shares this target. The experiment in a line: qHTS assay to identify small molecule agonists of the constitutive androstane receptor (CAR) signaling pathway (AID 1224839).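 Note: HepG2 cells stably carrying human CAR and a CYP2B6 luciferase reporter; series mostly up to about 92 µM; nearly all actives have a fitted effect of over 15% in size.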 Summed up: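 Luminescence read-out (ONE-Glo, 30 min, room temperature) from double-stable HepG2-CYP2B6-hCAR cells exposed 24 h to 15-point compound series in presence of 0.75 uM PK11195 final.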

The structures appear in SMILES notation. Records with an inconclusive call do not appear. The source made the active and inactive calls. Unless noted, calls come from the whole dose curve; as a rule, active = well fitted curve in the direction sought with a large enough effect in the repeat runs; inconclusive = weak or mixed curves; inactive = no such curve, though single readings can be large; an effect the other way counts as inactive or inconclusive.

Luciferin 4-monooxygenase (Photinus pyralis), sequence (P08659 whole entry, looked up): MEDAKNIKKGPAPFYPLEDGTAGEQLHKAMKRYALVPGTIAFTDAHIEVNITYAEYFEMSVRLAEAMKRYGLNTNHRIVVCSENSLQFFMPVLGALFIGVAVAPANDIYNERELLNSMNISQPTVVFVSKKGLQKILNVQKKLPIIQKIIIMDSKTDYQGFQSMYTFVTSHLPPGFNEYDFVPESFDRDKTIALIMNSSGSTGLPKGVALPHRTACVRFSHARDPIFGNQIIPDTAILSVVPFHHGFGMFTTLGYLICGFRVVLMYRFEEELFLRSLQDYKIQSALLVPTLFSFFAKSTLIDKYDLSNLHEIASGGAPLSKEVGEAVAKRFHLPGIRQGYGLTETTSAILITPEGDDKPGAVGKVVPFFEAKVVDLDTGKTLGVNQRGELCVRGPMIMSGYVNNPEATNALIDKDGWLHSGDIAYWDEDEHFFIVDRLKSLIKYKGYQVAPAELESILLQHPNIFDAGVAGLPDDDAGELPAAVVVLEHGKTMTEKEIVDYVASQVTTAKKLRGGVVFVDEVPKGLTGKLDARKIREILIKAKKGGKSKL
Retinoic acid receptor RXR-alpha (Homo sapiens), sequence (P19793 whole entry, looked up): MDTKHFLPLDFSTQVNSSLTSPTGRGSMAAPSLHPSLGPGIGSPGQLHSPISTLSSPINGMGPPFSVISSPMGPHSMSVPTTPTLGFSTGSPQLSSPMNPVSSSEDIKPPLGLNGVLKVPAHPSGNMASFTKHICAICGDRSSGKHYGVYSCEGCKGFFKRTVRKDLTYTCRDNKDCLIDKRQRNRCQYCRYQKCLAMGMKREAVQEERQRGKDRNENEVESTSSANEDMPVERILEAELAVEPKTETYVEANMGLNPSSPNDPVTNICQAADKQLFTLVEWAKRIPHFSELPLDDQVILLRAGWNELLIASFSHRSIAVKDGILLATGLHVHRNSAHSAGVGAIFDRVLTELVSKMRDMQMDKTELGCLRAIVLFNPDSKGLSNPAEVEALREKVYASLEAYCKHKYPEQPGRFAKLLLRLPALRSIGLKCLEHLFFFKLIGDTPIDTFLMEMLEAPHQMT
Nuclear receptor subfamily 1 group I member 3 (Homo sapiens), sequence (Q14994 whole entry, looked up): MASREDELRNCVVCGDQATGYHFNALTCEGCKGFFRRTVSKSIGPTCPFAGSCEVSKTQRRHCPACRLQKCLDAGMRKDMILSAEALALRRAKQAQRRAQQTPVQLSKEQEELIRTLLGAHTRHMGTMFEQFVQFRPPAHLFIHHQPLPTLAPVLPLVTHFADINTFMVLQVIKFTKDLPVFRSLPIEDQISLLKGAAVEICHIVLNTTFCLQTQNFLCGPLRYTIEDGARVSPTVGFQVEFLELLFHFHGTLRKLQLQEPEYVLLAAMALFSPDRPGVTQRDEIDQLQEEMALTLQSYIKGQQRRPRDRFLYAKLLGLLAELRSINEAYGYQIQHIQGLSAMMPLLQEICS

Regarding `N#CCC(=O)NN`, the call in assay [1], in assay [2], in assay [3], in assay [4], in [5] and in assay [6] was inactive. Besides, the result in assay [7], in [8], in assay [10], in assay [11], in [12] and in assay [14] was inactive. Further, the molecule was called inactive in assay [16] and in assay [17]. The Potency entry in assay [9], in [13], in assay [15] and in [18] was “inactive” each time.
For `CC(S)C(C)S` (centres undefined), the call in [1], in [2], in assay [3], in [4], in [5] and in assay [6] was inactive. Besides, the call in assay [7], in assay [8], in [10], in [11], in assay [12] and in [14] was inactive. Further, the outcome in [16] and in [17] was inactive. Besides, the Potency entry in assay [9], in assay [13], in assay [15], in assay [18] and in assay [19] was “inactive” in each case.
As to `CC(C)Cn1cnc2c1c(=O)n(C)c(=O)n2C`, the molecule was classed as inactive in [1], in [2], in [3], in assay [4], in assay [5] and in assay [6]. The molecule was classed as inactive in assay [7], in assay [8], in [10], in assay [11], in assay [12] and in assay [14]. Also, the molecule was classed as inactive in assay [16] and in assay [17]. For the same molecule, the Potency entry in [9], in [13], in assay [15], in assay [18] and in [19] was “inactive” throughout.
For the molecule `Nc1nnnn1-c1ccccc1`, the call in [1], in assay [2], in assay [3], in [4], in assay [5] and in [6] was inactive. Further, the molecule was called inactive in assay [7], in assay [8], in assay [10], in assay [11], in [12] and in assay [14]. For the same molecule, the outcome in [16] and in assay [17] was inactive. In addition, the Potency entry in [9], in assay [13], in assay [15], in assay [18] and in assay [19] was “inactive” in each case.
As for `CCCCOC(=O)[C@H](C)O`, the molecule was classed as inactive in [1], in assay [2], in [3], in assay [4], in assay [5] and in [6]. Also, the molecule was classed as inactive in assay [7], in assay [8], in assay [10], in [11], in assay [12] and in [14]. Also, the outcome in assay [16] and in [17] was inactive. The Potency entry in [9], in assay [13], in [15] and in [18] was “inactive” throughout.
For the molecule `COC(=O)c1ccccc1C(=O)O`, the call in assay [1], in assay [2], in assay [3], in assay [4], in assay [5] and in assay [6] was inactive. Further, the call in assay [7], in assay [8], in assay [10], in [11], in assay [12] and in assay [14] was inactive. Besides, the call in assay [16] and in assay [17] was inactive. In assay [9], the Potency was 21.9 µM (active). The Potency entry in assay [13], in assay [15] and in [18] was “inactive” each time.
In the case of `C=CCN1C[C@H](C(=O)N(CCCN(C)C)C(=O)NCC)C[C@@H]2c3cccc4[nH]cc(c34)C[C@H]21`, the molecule was called inactive in assay [1], in assay [2], in assay [3], in assay [4], in assay [5] and in assay [6]. The molecule was classed as inactive in [7], in assay [8], in assay [10], in [11], in [12] and in assay [14]. For the same molecule, the molecule was classed as inactive in assay [16] and in assay [17]. For the same molecule, the Potency result in [9], in assay [13], in [15], in [18] and in assay [19] was “inactive” each time.
On to `CCCCSCCCC`, for which the result in [1], in assay [2], in [3], in assay [4], in assay [5] and in assay [6] was inactive. The outcome in assay [7], in assay [8], in assay [10], in assay [11], in [12] and in [14] was inactive. In addition, the outcome in assay [16] and in assay [17] was inactive. The Potency in assay [9] was 21.9 µM (active). For the same molecule, the Potency entry in assay [13], in assay [15], in assay [18] and in [19] was “inactive” each time.

The values above are taken from PubChem BioAssay (Tox21).
